Results reported in PubChem BioAssay (Tox21).
Inconclusive results are not listed. Activity calls are given as the source filed them. Unless noted, calls come from the whole dose curve; as a rule, active = well fitted curve in the direction sought with a large enough effect in the repeat runs; inconclusive = weak or mixed curves; inactive = no such curve, though single readings can be large; an effect the other way counts as inactive or inconclusive.

Key:
[1] = qHTS assay to identify small molecule agonists of H2AX (AID 1224845; active = well fitted activation curve with a large enough effect in the signal ratio in the repeat runs, not every such curve was filed as active; the % refers to the signal ratio)
Method in brief: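 Phospho-H2AX Ser139 measured by HTRF (ex 320 nm; em 665 and 620 nm) after 24 hr antibody incubation. Compounds, 15 concentrations, 0.76% DMSO, were applied to CHO-K1 cells for 3hr at 37C before lysis.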

[2] = qHTS assay to identify small molecule agonists of H2AX - cell viability counter screen (AID 1224847; calls by dose curve;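 note: wild-type CHO-K1 cells; top concentration of the series differs between compounds; nearly all actives have a fitted effect of over 30% in size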)
Method in brief: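 Cells plated first: CHO-K1, 1000 per well in 10% FBS medium, incubated overnight at 37C. Then 15-point compound titration added (final DMSO 0.76%) for 3 hr. Finally CellTiter-Glo added and luminescence read.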

[3] = qHTS RealTime-Glo MT Cell Viability Assay in HepG2 cells - 24 hour (AID 1224867); note: nearly all actives have a fitted effect of over 50% in size
Method in brief: (§1)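 qHTS, HepG2, 600 cells/well, RealTime-Glo (NanoLuc + prosubstrate) added with cells; 5 h preincubation; DMSO compound addition; 37 C; luminescence at 0/8/16/24/32/40 h.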

[4] = qHTS RealTime-Glo MT Cell Viability Assay in HEK293 cells - 32 hour (AID 1224868); note: top concentration of the series differs between compounds; nearly all actives have a fitted effect of over 50% in size
Method in brief: (§2)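 Assay medium contained NanoLuc luciferase plus cell-permeant prosubstrate, added with HEK293 cells at 600 cells/well. After 5 h at 37 C/5% CO2 compounds were added; plates stayed at 37 C for 40 h with serial luminescence reads.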

[5] = A CellTox Green Cytotoxicity Assay to monitor cytotoxicity in HEK293 cells - 0 hour (AID 1224869); note: nearly all actives have a fitted effect of over 50% in size
Method in brief: (§3)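 Seeding of HEK293 cells together with cytotoxicity dye preceded a 5 h incubation at 37 C/5% CO2. Test compounds in DMSO were then added and fluorescence monitored across 40 h.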

[6] = qHTS RealTime-Glo MT Cell Viability Assay in HepG2 cells - 40 hour (AID 1224870); note: nearly all actives have a fitted effect of over 50% in size
Method in brief: (§4)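 Real-time viability: cells seeded at 600 per well together with NanoLuc and cell-permeant prosubstrate, compounds added after 5 h incubation. Luminescence tracked at 0, 8, 16, 24, 32 and 40 h of exposure.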

[7] = A CellTox Green Cytotoxicity Assay to monitor cytotoxicity in HEK293 cells - 40 hour (AID 1224871); note: nearly all actives have a fitted effect of over 45% in size
Method in brief: as §3

[8] = qHTS RealTime-Glo MT Cell Viability Assay in HEK293 cells - 16 hour (AID 1224872)
Method in brief: as §2

[9] = qHTS RealTime-Glo MT Cell Viability Assay in HepG2 cells - 8 hour (AID 1224873); note: nearly all actives have a fitted effect of over 55% in size
Method in brief: as §4

[10] = qHTS RealTime-Glo MT Cell Viability Assay in HEK293 cells - 40 hour (AID 1224874); conditions: RealTime-Glo luminescence; max response: active compounds read low; note: nearly all actives have a fitted effect of over 50% in size
Method in brief: (§5)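 Tox21 screen in HEK293 using RealTime-Glo MT chemistry, with cells and reagent co-dispensed. Luminescence proportional to viable cell number was captured at intervals during 40 h compound exposure at 37 C.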

[11] = A CellTox Green Cytotoxicity Assay to monitor cytotoxicity in HEK293 cells - 24 hour (AID 1224875); note: nearly all actives have a fitted effect of over 45% in size
Method in brief: as §3

[12] = A CellTox Green Cytotoxicity Assay to monitor cytotoxicity in HepG2 cells - 16 hour (AID 1224876); note: nearly all actives have a fitted effect of over 45% in size; note: potency is the fitted concentration of half-maximal effect
Method in brief: (§6)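 Nonlytic assay: viable cells exclude the dye, so fluorescence scales with cell death. HepG2 at 600 cells/well, compounds added after 5 h, signal read across 40 h.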

[13] = qHTS RealTime-Glo MT Cell Viability Assay in HepG2 cells - 32 hour (AID 1224877); note: nearly all actives have a fitted effect of over 55% in size
Method in brief: as §1

[14] = A CellTox Green Cytotoxicity Assay to monitor cytotoxicity in HepG2 cells - 24 hour (AID 1224878); note: nearly all actives have a fitted effect of over 45% in size; note: potency is the fitted concentration of half-maximal effect
Method in brief: as §6

[15] = A CellTox Green Cytotoxicity Assay to monitor cytotoxicity in HepG2 cells - 40 hour (AID 1224879); note: nearly all actives have a fitted effect of over 40% in size
Method in brief: as §6

[16] = A CellTox Green Cytotoxicity Assay to monitor cytotoxicity in HEK293 cells - 32 hour (AID 1224881); note: nearly all actives have a fitted effect of over 40% in size
Method in brief: as §3

[17] = qHTS RealTime-Glo MT Cell Viability Assay in HEK293 cells - 0 hour (AID 1224880)
Method in brief: as §5

[18] = qHTS assay to identify small molecule agonists of the hypoxia (HIF-1) signaling pathway (AID 1224846; active = well fitted activation curve with a large enough effect in the signal ratio in the repeat runs, not every such curve was filed as active; the % refers to the signal ratio)
Method in brief: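 Hypoxia-pathway activation was scored as increased beta-lactamase from an HRE-controlled reporter in ME-180 cells; plated at 2,000 cells per well with 0.5% dialyzed FBS, they were exposed 17 hrs to compounds and then given CCF4-AM.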

[19] = qHTS assay to identify small molecule antagonists of the estrogen related receptor (ERR) signaling pathway from Tox21 library (AID 1224848); note: nearly all actives have a fitted effect of over 50% in size
Method in brief: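 Antagonist-mode screen of the Tox21 10K library in an NTP-provided ERR reporter cell line; 18 h compound exposure at 37 C, luminescence measured with ONE-Glo.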

[20] = qHTS assay to identify small molecule agonists of the estrogen related receptor (ERR) signaling pathway from Tox21 library (AID 1224849; calls by dose curve; note: nearly all actives have a fitted effect of over 15% in size); conditions: ERR reporter cell line, ONE-Glo luciferase, 18 h; at 92.4 µM (top of the series) unless noted
Method in brief: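 Six hours post-seeding at 37 C/5% CO2, ERR cells receive DMSO-solubilised compounds; after 18 h at 37 C, ONE-Glo reagent is applied and luminescence recorded.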
% is set by controls: 0 for no effect and ±100 for the full control effect.

CC(=O)OCC(=O)[C@@]1(OC(C)=O)[C@@H](C)C[C@H]2[C@@H]3C[C@H](F)C4=CC(=O)C=C[C@]4(C)[C@@]3(F)[C@@H](O)C[C@@]21C
inactive: Potency [1] | Potency [2] | Potency [3] | Potency [4] | Potency [5] | Potency [6] | Potency [7] | Potency [8] | Potency [9] | max response [10] -24.6% | Potency [11] | Potency [12] | Potency [13] | Potency [14] | Potency [15] | Potency [16]

CCN(CC)CCOC(=O)C(c1ccccc1)c1ccccc1
inactive: Potency [1] | Potency [2] | Potency [3] | Potency [4] | Potency [6] | Potency [7] | Potency [8] | Potency [9] | max response [10] 0.0208% | Potency [11] | Potency [12] | Potency [13] | Potency [14] | Potency [15] | Potency [17] | Potency [16]

O=C(O)CCCc1c[nH]c2ccccc12
inactive: Potency [1] | outcome [18] | Potency [19] | activity change, positive = activation [20] 11.9% | Potency [3] | Potency [4] | Potency [5] | Potency [6] | Potency [7] | Potency [9] | max response [10] -0.277% | Potency [11] | Potency [12] | Potency [13] | Potency [17] | Potency [16]
active: Potency [14] 17.4 µM

Nc1c(Cl)cc(Cl)cc1[N+](=O)[O-]
inactive: Potency [1] | outcome [18] | Potency [19] | activity change, positive = activation [20] -2% | Potency [3] | Potency [4] | Potency [5] | Potency [6] | Potency [7] | Potency [8] | Potency [9] | max response [10] 7.12% | Potency [11] | Potency [17] | Potency [16]

O=NN(CCCl)C(=O)NCCCl
active: Potency [12] 4.77 µM
inactive: Potency [1] | Potency [2] | Potency [19] | activity change, positive = activation [20] 2.54% [at 42.5 µM] | Potency [3] | Potency [4] | Potency [6] | Potency [7] | Potency [8] | Potency [9] | max response [10] 8.5% | Potency [11] | Potency [13] | Potency [17] | Potency [16]

COc1cc(NC(C)CCCN)c2ncccc2c1 (stereo unspecified)
inactive: Potency [1] | Potency [2] | Potency [19] | activity change, positive = activation [20] -9.72% [at 42.5 µM] | Potency [3] | Potency [4] | Potency [5] | Potency [6] | Potency [7] | Potency [8] | Potency [9] | max response [10] -12.5% | Potency [11] | Potency [12] | Potency [13] | Potency [14] | Potency [15] | Potency [17] | Potency [16]

CC[C@H]1OC(=O)[C@H](C)[C@@H](O[C@H]2C[C@@](C)(OC)[C@@H](O)[C@H](C)O2)[C@H](C)[C@@H](O[C@@H]2O[C@H](C)C[C@H](N(C)C)[C@H]2O)[C@](C)(O)C[C@@H](C)C(=O)[C@H](C)[C@@H](O)[C@]1(C)O
inactive: Potency [1] | Potency [2] | Potency [3] | Potency [4] | Potency [5] | Potency [6] | Potency [7] | Potency [8] | Potency [9] | max response [10] -19.4% | Potency [12] | Potency [13] | Potency [14] | Potency [15] | Potency [17] | Potency [16]

Cc1cc(CCCOc2c(C)cc(-c3noc(C(F)(F)F)n3)cc2C)on1
inactive: Potency [1] | outcome [18] | Potency [3] | Potency [5] | Potency [6] | Potency [7] | Potency [9] | Potency [12] | Potency [13] | Potency [14] | Potency [15] | Potency [17] | Potency [16]

c1ccc(CCCc2ccncc2)cc1
inactive: Potency [1] | outcome [18] | Potency [3] | Potency [4] | Potency [5] | Potency [6] | Potency [9] | max response [10] -19.7% | Potency [13] | Potency [17]
active: Potency [12] 12.3 µM

CCN(CC)C(=O)N1CCN(C)CC1
inactive: Potency [1] | Potency [2] | Potency [19] | activity change, positive = activation [20] 6.11% [at 42.5 µM] | Potency [3] | Potency [4] | Potency [6] | Potency [7] | Potency [8] | Potency [9] | max response [10] 4.18% | Potency [11] | Potency [12] | Potency [13] | Potency [14] | Potency [15] | Potency [17] | Potency [16]

CCCCCCCCCCCCCOS(=O)(=O)O
inactive: Potency [1] | Potency [2] | Potency [3] | Potency [4] | Potency [5] | Potency [6] | Potency [7] | Potency [8] | Potency [9] | max response [10] -4.56% | Potency [13] | Potency [17]

CNc1c2c(nn1C)CCCC2
inactive: Potency [1] | Potency [2] | Potency [3] | Potency [4] | Potency [6] | Potency [7] | Potency [9] | max response [10] -3.57% | Potency [11] | Potency [12] | Potency [13] | Potency [14] | Potency [17] | Potency [16]

O=C(Oc1ccccc1)c1ccc2ccccc2c1O
active: activity change, positive = activation [20] 116%
inactive: Potency [1] | outcome [18] | Potency [19] | Potency [3] | Potency [4] | Potency [5] | Potency [6] | Potency [7] | Potency [9] | max response [10] -20.6% | Potency [11] | Potency [13] | Potency [15] | Potency [17] | Potency [16]

CC(=O)OCC1=C(C(=O)O)N2C(=O)[C@@H](NC(=O)CSc3ccncc3)[C@H]2SC1
inactive: Potency [1] | Potency [2] | Potency [19] | activity change, positive = activation [20] 0.532% [at 42.5 µM] | Potency [3] | Potency [4] | Potency [5] | Potency [6] | Potency [7] | Potency [8] | Potency [9] | max response [10] 5.21% | Potency [12] | Potency [13] | Potency [14] | Potency [17] | Potency [16]
